Here are results for six compounds from PubChem BioAssay.

The source made the active and inactive calls.

One experiment addresses Albumin (Bos taurus) (UniProt P02769). The experiment in a line: bovine serum albumin binders on microarray, profiling panel, artefact control for SMM control protein annotation, biochemical, small-molecule microarray, Alexa647 label, 635/667 nm fluorescence (AID 1118).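 Also: score merges 667 nm emission intensity and signal-to-noise per printed compound spot.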 The note with it: BSA-A647 binding, fluorescence 635 nm, higher = more signal.
Experiment [1] in a line: small-molecule microarray binders of probe aXIP, primary screen, biochemical, NeuroSMM set, 635/667 nm fluorescence (AID 1119).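 Also: probe is the protein aXip251-270 applied at 1 µg/mL to compound-printed slides; binding of probe to printed compounds measured as 667 nm fluorescence plus signal to noise.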 The note with it: higher = more signal, called active from +8 up or from −8 down.
Experiment [2] can be described thus: small-molecule binders of probe aNOTCH3, primary screen, biochemical, small-molecule microarray, 635/667 nm fluorescence (AID 1120).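 Also: probe is a biotin-tagged antibody raised against NOTCH3 rather than NOTCH3 protein; score merges spot fluorescence near 667 nm with spot signal to noise.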 As to conditions: higher = more signal.
Experiment [3] can be described thus: small-molecule binders of probe aNOTCH2, primary screen, biochemical, small-molecule microarray, 635/667 nm fluorescence (AID 1121).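 Also: score merges feature fluorescence read at 667 nm with its signal to noise.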 As to conditions: higher = more signal.
In experiment [4] the target is Carbonic anhydrase 2 (Homo sapiens) (UniProt P00918). In words: CAII small-molecule binders, profiling panel, biochemical, small-molecule microarray, Alexa647-labelled CAII (AID 1122). The note with it: CAII-A647 binding fluorescence, higher = more signal.
A short description of experiment [5]: COS7 lysate on small-molecule microarray, probe aHis, 635 nm (AID 1123).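 Also: z-score combines 667nm fluorescence intensity with signal-to-noise per printed compound spot.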 The note with it: COS7 cell lysate, fluorescence, higher = more signal.
Experiment [6] can be described thus: compound binding in COS7 lysate, probe aLAP1, primary screen, cell lysate, small-molecule microarray (AID 1124).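 Also: lysate comes from COS7 cells expressing LAP1 and is applied at 0.3 µg/mL; score merges spot fluorescence near 667 nm with signal-to-noise over triplicate slides.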 As to conditions: probe aLAP1, fluorescence, higher = more signal.
In a further experiment the test system is Sam68 (KHDRBS1). In words: Sam68 small-molecule binders, primary screen, biochemical, small-molecule microarray, 635 nm fluorescence (AID 1125).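 Also: score merges 667 nm channel intensity with signal to noise over triplicate slides.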 The note with it: small-molecule microarray binding, higher = more signal.
Experiment [7] deals with Chordin-like protein 2 (CHRDL2). In words: CHRDL2 small-molecule binders, primary screen, biochemical, small-molecule microarray, 635 nm fluorescence (AID 1126).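 Also: printed compound slides probed with Chrdl2 protein at 4 µg/mL for 1 h at 4 C; score merges 667 nm emission intensity with signal to noise over three replicate slides.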 The note with it: small-molecule microarray binding, fluorescence 635 nm; higher = more signal.
Experiment [8] has as its target Concanavalin-A (Canavalia ensiformis) (UniProt P02866). The experiment in a line: ConA small-molecule binders, primary screen, artefact control for SMM control protein annotation, biochemical, small-molecule microarray, Alexa647 label, 635 nm (AID 1127).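 Also: z combines 667 nm emission intensity with signal-to-noise across three replicate slides.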 As to conditions: ConA-A647 binding fluorescence, higher = more signal.
The nature of experiment [9]: anti-His antibody binders, primary screen, artefact control for SMM control protein annotation, biochemical, small-molecule microarray, 635 nm fluorescence (AID 1128).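 Also: score merges feature fluorescence with signal-to-noise for each printed compound spot.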 The note with it: anti-His Alexa647 antibody binding, higher = more signal.
Experiment [10] has as its system Human papillomavirus type 1a E7 protein (residues 1-88). In words: HPV1a E7 small-molecule binders, primary screen, biochemical, small-molecule microarray, residues 1-88, 635 nm (AID 1129). As to conditions: small-molecule microarray binding, fluorescence 635 nm; higher = more signal.
Experiment [11] deals with Focal adhesion kinase 1 (Homo sapiens) (UniProt Q05397). The experiment in a line: small-molecule microarray binders of FAK, primary screen, biochemical, 635/667 nm fluorescence, BSA, DTT (AID 1130).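 Also: composite of spot emission at 667 nm and signal to noise over triplicate slides.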 The note with it: PTK2 binding, 635 nm fluorescence, higher = more signal.
Experiment [12] has as its system Fibrinogen (Alexa647-labelled). In words: fibrinogen binders on compound microarrays, profiling panel, artefact control for SMM control-protein annotation, biochemical, small-molecule microarray, 635/667 nm fluorescence (AID 1131).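 Also: z-score merges 667 nm fluorescence with per-spot signal-to-noise over triplicate slides.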 As to conditions: fibrinogen-A647 binding fluorescence, higher = more signal.
The target of experiment [13] is Follistatin (Homo sapiens) (UniProt P19883). The experiment in a line: follistatin binders on small-molecule microarrays, primary screen, biochemical, small-molecule microarray, 635/667 nm fluorescence (AID 1132). As to conditions: FST binding, 635 nm fluorescence, higher = more signal.
In experiment [14] the target is Fibroblast growth factor 2 (Homo sapiens) (UniProt P09038). The experiment in a line: FGF2 binders on small-molecule microarrays, primary screen, biochemical, small-molecule microarray, 635/667 nm fluorescence (AID 1133). As to conditions: small-molecule microarray binding, FGF2, fluorescence 635/667; higher = more signal.
Experiment [15] can be described thus: mitochondrial membrane potential change in A549 cells, profiling panel, cell-based, JC-1 fluorescence, basal, 24 h, 100 nL (AID 1138).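 Also: A549 lung adenocarcinoma cells under basal conditions with no added stimulus; test concentration not given here.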 As to conditions: higher = more signal.
A further experiment has as its system Lefty1. The experiment in a line: Lefty1 binders on small-molecule microarrays, primary screen, biochemical, small-molecule microarray, 635/667 nm fluorescence (AID 1139). As to conditions: small-molecule microarray binding, fluorescence 635/667; higher = more signal.
Experiment [16] relates to wheat germ agglutinin (Triticum aestivum), Alexa647-labelled. The experiment in a line: wheat germ agglutinin binders on compound microarrays, profiling panel, artefact control for SMM control-protein annotation, biochemical, small-molecule microarray, 635/667 nm fluorescence (AID 1140).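 Also: score merges 667 nm feature emission with signal to noise over triplicate slides.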 As to conditions: WGA-A647 binding, 635 nm fluorescence, higher = more signal.
Experiment [17] concerns the target Luciferin 4-monooxygenase (Photinus pyralis) (UniProt P08659). The experiment in a line: firefly luciferase enzyme inhibitors, primary screen, biochemical, luminescence, purified enzyme, 2006 set (AID 1141).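 Also: cell-free assay with purified firefly luciferase at 100 ng per well in PBS; test concentration not given here.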 As to conditions: SteadyGlo luminescence, 30 min, higher = more signal, called active from +8 up or from −8 down.

Chain of Fibroblast growth factor 2 (Homo sapiens) (P09038 whole entry, looked up): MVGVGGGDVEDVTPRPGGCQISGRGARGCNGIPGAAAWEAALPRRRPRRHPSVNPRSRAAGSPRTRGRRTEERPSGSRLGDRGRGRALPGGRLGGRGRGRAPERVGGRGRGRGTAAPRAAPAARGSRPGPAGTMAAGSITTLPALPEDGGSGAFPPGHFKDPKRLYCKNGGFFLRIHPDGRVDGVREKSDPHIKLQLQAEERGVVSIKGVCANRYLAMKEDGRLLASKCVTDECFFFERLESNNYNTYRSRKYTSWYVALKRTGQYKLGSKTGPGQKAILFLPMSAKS
Chain of Concanavalin-A (Canavalia ensiformis) (P02866 whole entry, looked up): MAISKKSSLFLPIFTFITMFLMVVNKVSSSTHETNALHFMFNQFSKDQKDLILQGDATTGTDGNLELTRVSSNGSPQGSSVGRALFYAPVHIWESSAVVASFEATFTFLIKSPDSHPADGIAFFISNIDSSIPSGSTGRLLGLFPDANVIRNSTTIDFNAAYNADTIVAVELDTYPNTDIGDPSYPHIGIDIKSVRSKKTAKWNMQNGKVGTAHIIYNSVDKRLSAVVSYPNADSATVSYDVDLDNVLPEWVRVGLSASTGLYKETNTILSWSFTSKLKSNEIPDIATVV
Chain of Focal adhesion kinase 1 (Homo sapiens) (Q05397 whole entry, looked up): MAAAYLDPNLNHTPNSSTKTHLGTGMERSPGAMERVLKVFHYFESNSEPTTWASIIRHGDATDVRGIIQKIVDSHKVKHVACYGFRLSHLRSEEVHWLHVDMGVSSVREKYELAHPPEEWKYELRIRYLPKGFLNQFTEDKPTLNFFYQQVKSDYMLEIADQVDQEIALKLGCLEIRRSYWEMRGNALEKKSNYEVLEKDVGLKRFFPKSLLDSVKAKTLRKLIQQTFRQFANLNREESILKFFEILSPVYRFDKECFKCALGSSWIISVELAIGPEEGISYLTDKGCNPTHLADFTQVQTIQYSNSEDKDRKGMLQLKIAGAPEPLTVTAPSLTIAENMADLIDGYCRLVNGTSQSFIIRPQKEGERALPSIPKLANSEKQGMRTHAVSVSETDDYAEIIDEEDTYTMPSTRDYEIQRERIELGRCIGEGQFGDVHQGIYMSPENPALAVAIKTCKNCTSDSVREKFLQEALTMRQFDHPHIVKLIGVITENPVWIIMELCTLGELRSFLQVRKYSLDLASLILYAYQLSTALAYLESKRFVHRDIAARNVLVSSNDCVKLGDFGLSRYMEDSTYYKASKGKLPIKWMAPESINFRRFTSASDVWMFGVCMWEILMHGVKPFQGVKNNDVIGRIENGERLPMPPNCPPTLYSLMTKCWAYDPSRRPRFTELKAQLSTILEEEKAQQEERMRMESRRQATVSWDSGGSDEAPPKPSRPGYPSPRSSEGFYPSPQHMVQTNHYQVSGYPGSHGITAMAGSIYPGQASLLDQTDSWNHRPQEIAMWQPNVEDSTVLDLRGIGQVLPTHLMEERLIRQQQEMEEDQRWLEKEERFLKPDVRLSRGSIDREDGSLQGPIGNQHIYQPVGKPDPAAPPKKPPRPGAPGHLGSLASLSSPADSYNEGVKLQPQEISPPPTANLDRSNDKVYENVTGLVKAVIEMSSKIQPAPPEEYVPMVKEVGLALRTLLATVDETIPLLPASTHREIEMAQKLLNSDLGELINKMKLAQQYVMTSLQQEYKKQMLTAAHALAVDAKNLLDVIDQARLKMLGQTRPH
Chain of Luciferin 4-monooxygenase (Photinus pyralis) (P08659 whole entry, looked up): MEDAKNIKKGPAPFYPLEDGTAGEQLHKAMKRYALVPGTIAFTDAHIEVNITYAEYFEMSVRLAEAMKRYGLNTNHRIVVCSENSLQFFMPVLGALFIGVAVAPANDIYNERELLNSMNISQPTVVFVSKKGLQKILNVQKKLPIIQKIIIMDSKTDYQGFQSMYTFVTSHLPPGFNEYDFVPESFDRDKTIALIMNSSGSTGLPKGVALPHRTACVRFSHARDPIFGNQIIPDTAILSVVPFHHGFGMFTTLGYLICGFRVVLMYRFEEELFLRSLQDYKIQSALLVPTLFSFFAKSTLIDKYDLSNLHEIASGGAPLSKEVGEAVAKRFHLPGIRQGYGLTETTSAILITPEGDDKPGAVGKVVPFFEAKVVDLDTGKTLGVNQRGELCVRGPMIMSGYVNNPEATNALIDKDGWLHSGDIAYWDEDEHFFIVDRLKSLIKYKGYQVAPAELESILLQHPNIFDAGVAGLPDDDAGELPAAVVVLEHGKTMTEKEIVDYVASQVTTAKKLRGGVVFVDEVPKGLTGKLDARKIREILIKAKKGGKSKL
Chain of Follistatin (Homo sapiens) (P19883 whole entry, looked up): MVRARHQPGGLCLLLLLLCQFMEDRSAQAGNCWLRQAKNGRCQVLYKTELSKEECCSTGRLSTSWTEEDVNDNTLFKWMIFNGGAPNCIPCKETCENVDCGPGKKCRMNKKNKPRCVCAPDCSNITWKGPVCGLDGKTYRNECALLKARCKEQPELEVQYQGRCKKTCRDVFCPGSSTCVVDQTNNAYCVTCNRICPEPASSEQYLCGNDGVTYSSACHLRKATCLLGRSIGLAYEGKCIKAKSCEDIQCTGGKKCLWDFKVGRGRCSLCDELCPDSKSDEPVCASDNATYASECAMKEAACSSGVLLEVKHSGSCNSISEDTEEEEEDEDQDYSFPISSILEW
Chain of Albumin (Bos taurus) (P02769 whole entry, looked up): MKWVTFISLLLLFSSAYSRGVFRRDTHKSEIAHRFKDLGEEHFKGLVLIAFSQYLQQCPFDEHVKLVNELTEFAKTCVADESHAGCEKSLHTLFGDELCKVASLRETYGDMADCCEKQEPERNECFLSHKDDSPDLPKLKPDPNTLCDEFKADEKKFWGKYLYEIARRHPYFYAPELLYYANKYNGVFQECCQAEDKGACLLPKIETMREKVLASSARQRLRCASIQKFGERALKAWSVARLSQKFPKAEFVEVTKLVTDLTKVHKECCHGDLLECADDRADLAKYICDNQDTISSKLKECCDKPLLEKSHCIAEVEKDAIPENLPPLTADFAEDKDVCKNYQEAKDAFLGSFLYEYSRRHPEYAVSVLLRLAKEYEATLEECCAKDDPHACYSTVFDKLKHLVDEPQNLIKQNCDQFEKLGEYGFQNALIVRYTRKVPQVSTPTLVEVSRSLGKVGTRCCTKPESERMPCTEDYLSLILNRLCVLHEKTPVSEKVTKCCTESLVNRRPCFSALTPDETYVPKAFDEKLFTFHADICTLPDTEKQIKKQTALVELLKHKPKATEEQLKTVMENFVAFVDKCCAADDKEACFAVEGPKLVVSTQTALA

On to `C=CC[C@]1(C(=O)NCCCOC)N=C(c2ccc(OCCCO)cc2)O[C@H]1c1ccccc1CN=[N+]=[N-]`, for which the composite z-score with Albumin (Bos taurus) is 0.782; in [2], 0.119; in experiment [3], -0.0013; in experiment [4] it was 0.748; in experiment [5], 2.59; in [6] it was 0.298. Besides, the composite z-score with Sam68 (KHDRBS1) is 1.14; in experiment [7] it was -0.257; in experiment [8], 0.983; in [9], 2.44; in [10], 1.23; in [11] it was 0.932. Also, the composite z-score in experiment [12] is 1; in experiment [13], 1.14; in [14] it was 0.564; with Lefty1, -0.0763; in [16], 0.934. For the same compound, in [1], the composite Z-score is 0.571 (inactive). Besides, the z-score in experiment [15] was 2.04; in experiment [17], -0.529 (inactive).
Turning to `CC(C)C(=C=CC[C@@H](O)c1ccc(OCCO)cc1)C[C@@H](O)COCc1ccccc1`, the composite z-score with Albumin (Bos taurus) is 0.531; in experiment [2] it was 0.0744; in experiment [3] it was -0.105; in [4], 0.624; in experiment [5] it was 0.924; in experiment [6] it was 0.664. The composite z-score in the experiment on Sam68 (KHDRBS1) was 1.19; in experiment [7], 0.325; in [8], -0.625; in experiment [9], -0.547; in experiment [10] it was 0.948; in experiment [11], 0.0144. The composite z-score turned out to be 0.602 in [12]; 1.36 in experiment [13]; 1.46 in experiment [14]; 1.58 with Lefty1; 0.225 in experiment [16]. Besides, the composite Z-score in experiment [1] was -0.114 (inactive). In addition, the values for the z-score in experiment [15] and in experiment [17] were 0.922 and -1.3 (inactive), respectively.
As for `C=CCNC(=O)[C@@H]1[C@H]2C(=O)O[C@H](c3ccccc3)[C@H](c3ccccc3)N2[C@H](c2ccc(O)cc2)[C@@]12C(=O)Nc1ccc(C#CCNC(N)=O)cc12`, the composite z-score with Albumin (Bos taurus) was 0.118; in [2], -0.169; in [3], -0.166; in experiment [4], 0.352; in experiment [5], 0.636; in experiment [6], 0.73. Also, the composite z-score in the experiment with Sam68 (KHDRBS1) is 0.512; in experiment [7], -0.671; in experiment [8], 0.0889; in experiment [9] it was -0.22; in experiment [10] it was -0.222; in experiment [11], 0.186. In addition, the composite z-score in experiment [12] is -0.609; in experiment [13] it was 0.842; in [14], -0.598; in the experiment with Lefty1 it was 0.538; in [16], 0.414. Further, the composite Z-score in [1] is 0.0219 (inactive). Further, the z-score in [15] is -1.27; in experiment [17], -0.895 (inactive).
On to `O=C1C[C@@](C(=O)NCCN2CCOCC2)(c2ccc([N+](=O)[O-])cc2)[C@@H](c2ccc(CO)cc2)N1CC12CC3CC(CC(C3)C1)C2`, for which the composite z-score with Albumin (Bos taurus) was 0.0577; in experiment [2] it was 0.0208; in [3], -0.084; in [4] it was 0.548; in experiment [5] it was 2.53; in experiment [6], 0.0978. The composite z-score in the experiment on Sam68 (KHDRBS1) is 1.29; in experiment [7], 0.901; in experiment [8], 0.926; in experiment [9], 2.5; in experiment [10] it was 1.25; in [11], 0.296. Also, the composite z-score in [12] was 0.904; in experiment [13], 1.34; in experiment [14], 1.13; in the experiment on Lefty1, 0.646; in experiment [16], 1.09. Moreover, in experiment [1], the composite Z-score was 0.0308 (inactive). The values for the z-score in experiment [15] and in [17] were -0.712 and -0.988 (inactive), respectively.
For `CCOC(=O)C[C@H]1[C@H](OC(=O)c2ccccc2-c2ccccc2)[C@@H](NC(=O)CC(C)C)c2cc(OCCCO)ccc2N1C(=O)Cc1ccc(OC)cc1`, the composite z-score with Albumin (Bos taurus) is 0.401; in experiment [2], 0.0708; in experiment [3], -0.118; in experiment [4], -0.132; in [5] it was 0.761; in experiment [6], -0.201. The composite z-score in the experiment on Sam68 (KHDRBS1) was 0.488; in [7], 0.246; in experiment [8] it was 0.482; in experiment [9] it was -0.272; in experiment [10], 0.149; in experiment [11], -0.0432. The composite z-score in [12] was 0.522; in experiment [13], -0.247; in [14] it was 0.268; with Lefty1 it was 0.108; in [16], 0.288. Moreover, the composite Z-score in experiment [1] is 0.692 (inactive). Further, the z-score is 1.15 in experiment [15] and -0.0339 (inactive) in experiment [17].
`CN1C(=O)C2C=CC(C(O)C3CC=CCC3)N(N(c3ccccc3)c3ccccc3)C2C1=O` (stereo not given): the composite z-score is -0.197 with Albumin (Bos taurus); 0.0715 in experiment [2]; 0.19 in experiment [3]; -0.287 in experiment [4]; -0.202 in experiment [5]; 0.52 in experiment [6]. The composite z-score in the experiment with Sam68 (KHDRBS1) is -1.25; in experiment [7], 0.774; in experiment [8], -0.372; in [9], 0.118; in experiment [10], -1.42; in experiment [11] it was 0.102. In addition, the composite z-score in experiment [12] was 0.0963; in experiment [13] it was 0.988; in experiment [14] it was -0.179; in the experiment with Lefty1, 0.449; in experiment [16] it was 0.259. For the same compound, the composite Z-score in experiment [1] was 0.0007 (inactive). Also, the results for the z-score in experiment [15] and in experiment [17] were 0.43 and 0.529 (inactive), respectively.
